Source: ChEMBL document CHEMBL3988442, “University of Dundee, Small-Polar-MMV Screening Library” (2021)
The campaign covered roughly 48,000 compounds. About 13,000 (27%) showed an effect of 50% or more. The list shows a part of the results.

These compounds were tested on Wolbachia pipientis (assay: Anti-Wolbachia Cell-Based Screen). Conditions: 5 µM.
Format: functional
Parameters: scale not given: in the data most compounds retested in dose-response had high values
In the case of `Cn1/c(=N/C(=O)CSCC(=O)Nc2nccs2)sc2ccccc21`, the “Percent Effect” value was -2.902%.
`O=C(N1CCCCC1)N1CCCC1c1nnc2n1CCNC2` (stereo not drawn) was tested, and the “Percent Effect” value was 113%.
With `Cc1ccc(C(=O)N2CCN(C(=O)Nc3ccccn3)CC2)o1` the “Percent Effect” value was 12.27%.
In the case of `Cc1nn(C(C)C)c(C)c1S(=O)(=O)Nc1ccc(C(=O)O)cc1`, the “Percent Effect” value was -3.585%.
With `c1ccc(CN2CCC(NCCc3ccc4c(c3)CCO4)CC2)nc1` the “Percent Effect” value was 2.392%.
For `COc1ccccc1CN(C)Cc1ccnc(C2CCCO2)n1` (stereo not drawn), the “Percent Effect” value was 134%.
In the case of `CS(=O)(=O)N1CCOCC12CCN(Cc1ccc(F)cc1)CC2.O=C(O)C(F)(F)F`, the “Percent Effect” value was 90.38%.
With `CCc1ccc(CN2CCC3(CC2)C(=O)N(C)CCN3CC)cc1` the “Percent Effect” value was -23.08%.
With `CCc1cnc(CNc2ccc(C(=O)N3CCCC(C)C3)cc2C)o1` (stereo not drawn) the “Percent Effect” value was 0.007999%.
For `Cn1nc(C(=O)N2CCSCC2)cc1NC(=O)c1ccco1`, the “Percent Effect” value was 98.85%.
For `O=S(=O)(Nc1ccccn1)c1cc(Cl)cc2c1OCC2`, the “Percent Effect” value was -2.666%.
`Cc1ccccc1C(=O)N1CC(C(=O)NCC2CC2)C2(CCOCC2)C1` (stereo not drawn) was tested, and the “Percent Effect” value was -6.965%.
`O=S(=O)(c1cccc(F)c1)N1C[C@@H]2CC[C@H](C1)N(Cc1ccccc1)C2` was tested, and the “Percent Effect” value was 7.587%.
For `COCCC1(CNC(=O)NCC2CCCN(C)C2)CCC1` (stereo not drawn), the “Percent Effect” value was 8.648%.
With `Cn1cnc2c1CCN(CCOc1ccc3c(c1)CCC(=O)N3)C2` the “Percent Effect” value was -6.768%.
`Cc1ccc(C2(O)CCN(Cc3nc(C)n4ccccc34)CC2)nc1` was tested, and the “Percent Effect” value was -9.121%.
In the case of `CC(NC(=O)Nc1ccc(F)c(F)c1)c1nc[nH]n1` (stereo not drawn), the “Percent Effect” value was -17.28%.
`Cn1cc(N2CCN(c3ccc(C#N)cc3Br)CC2=O)cn1` was tested, and the “Percent Effect” value was -23.45%.
For `CCN(CC)C(=O)c1nc2c(s1)CCN(Cc1cccc(OC)c1)CC2.O=C(O)C(F)(F)F`, the “Percent Effect” value was -1.01%.
With `CC(C)[C@H](NS(C)(=O)=O)C(=O)NCc1cc(-c2ccco2)nn1C` the “Percent Effect” value was 131.1%.
`Cn1c(C(F)(F)F)nn(CCNC(=O)c2ccccn2)c1=O` was tested, and the “Percent Effect” value was -5.949%.
For `O=C(C1CCCN(c2nc3ccccc3cc2CO)C1)N1CCCC1` (stereo not drawn), the “Percent Effect” value was 10.01%.
`CN(C)c1ncc(CNS(=O)(=O)c2cccc3ccccc23)n1C` was tested, and the “Percent Effect” value was 5.382%.
For `COc1ccc2nc(NC(=O)c3c(C(=O)O)cnn3C)sc2c1`, the “Percent Effect” value was 107.5%.
With `CC(C)c1n[nH]c(C2CN(C(=O)Cn3ccccc3=O)CCO2)n1` (stereo not drawn) the “Percent Effect” value was 111.9%.
`CCN(CC)C(=O)CSc1nc2c(cnn2CCO)c(=O)[nH]1` was tested, and the “Percent Effect” value was 123.9%.
With `Cc1cncc(C(=O)N2CCCC(C(=O)CCc3ccccc3)C2)c1` (stereo not drawn) the “Percent Effect” value was -18.81%.
With `FC1(F)CCN(Cc2ccncc2)CC12CCN(c1cnccn1)C2.O=C(O)C(F)(F)F.O=C(O)C(F)(F)F.O=C(O)C(F)(F)F` (stereo not drawn) the “Percent Effect” value was 91.26%.
For `Cc1nc(O)cc(C2CCN(Cc3ccc(F)c(F)c3)C2)n1.O=C(O)CC(O)(CC(=O)O)C(=O)O` (stereo not drawn), the “Percent Effect” value was 92.59%.
With `Cc1noc(C)c1C(=O)N1CCCC1(C)C(=O)NC1CCCC1` (stereo not drawn) the “Percent Effect” value was 82.14%.
In the case of `Cc1ccc(N2CCCC(NC(=O)Cc3csc(C)n3)C2=O)cc1` (stereo not drawn), the “Percent Effect” value was -8.265%.
For `O=C1OCCCN1Cc1nc(-c2ccc(N3CCCCC3)cc2)no1`, the “Percent Effect” value was -4.946%.
For `COCC1CN(Cc2ccc(C)o2)Cc2nnn(CC3CC3)c21.O=C(O)C(F)(F)F` (stereo not drawn), the “Percent Effect” value was -2.139%.
`Cc1ccc(F)c2c1N(C(=O)c1cn(CC(=O)N(C)C)nn1)CCC2` was tested, and the “Percent Effect” value was 115.7%.
`Cc1n[nH]c(C)c1CCCNCc1cn(CCC(N)=O)c2ccccc12` was tested, and the “Percent Effect” value was -2.861%.
With `O=C(NC[C@]1(O)CCN(Cc2ccsc2)C[C@H]1O)c1c[nH]cn1` the “Percent Effect” value was 99.16%.
With `CCc1ccc(CC(=O)N2CCN(c3nccn3C)CC2)cc1` the “Percent Effect” value was 102.2%.
With `CC(c1nc(C2CC2)no1)N1CCN(CCn2ccccc2=O)CC1` (stereo not drawn) the “Percent Effect” value was -4.377%.
In the case of `CCN1CC2(CCC1=O)CCN(Cc1nncn1C)CC2`, the “Percent Effect” value was -22.02%.
In the case of `Cl.OC(CNCc1ccccc1C(F)(F)F)c1ccccc1` (stereo not drawn), the “Percent Effect” value was -21.52%.
For `Cc1cc(-c2cccc3c2CCNC3)cnc1-n1cnnc1`, the “Percent Effect” value was 3.521%.
`CSc1ccc(C(O)CNS(=O)(=O)C2CC2)cc1` (stereo not drawn) was tested, and the “Percent Effect” value was 2.179%.
For `Cl.NCC1CCC(c2c(C(=O)NCCO)sc3ccccc23)CC1` (stereo not drawn), the “Percent Effect” value was 105.7%.
In the case of `CC(C)Cn1cc(NC(=O)NCC2CCN(c3ccccc3)C2)cn1` (stereo not drawn), the “Percent Effect” value was -4.161%.
For `NC(=O)C(NC(=O)c1cc(Cl)c[nH]1)c1ccccc1` (stereo not drawn), the “Percent Effect” value was 10.72%.
For `CCCc1cc(=O)[nH]c(-c2cccc(CN3CCCCCC3)c2)n1`, the “Percent Effect” value was 2.31%.
`COc1cc2c(nn1)CCN(Cc1noc(-c3ccccc3)n1)C2` was tested, and the “Percent Effect” value was -2.709%.
For `CC(=O)N1CCN(c2ccccc2CNc2ccc(C)cn2)CC1`, the “Percent Effect” value was 1.224%.
In the case of `Cn1cc(CNC(=O)c2cc3c(s2)CCCCC3)cn1`, the “Percent Effect” value was -22.89%.
For `O=C(c1cnc(-c2ccco2)s1)N1CCCCC1Cn1cccn1` (stereo not drawn), the “Percent Effect” value was 80.46%.
For `c1ccc(-c2cc(CN3CCC(c4ccn[nH]4)CC3)on2)cc1`, the “Percent Effect” value was -18.74%.
For `Cn1nnc2c1C(COCC1CC1)CN(C(=O)C1=CCCC1)C2` (stereo not drawn), the “Percent Effect” value was -1.372%.
In the case of `Cc1cccc(CN2CCN(c3ncnc4[nH]ccc34)CC2CCO)n1` (stereo not drawn), the “Percent Effect” value was 6.168%.
For `Cc1cccc(CN2C[C@H]3CCC[C@@]3(COCc3csc(C)n3)C2)n1.O=C(O)C(F)(F)F.O=C(O)C(F)(F)F`, the “Percent Effect” value was -5.241%.
For `CCN1C(=O)CCC12CCCN(Cc1ccc(F)cc1)CC2.O=C(O)C(F)(F)F` (stereo not drawn), the “Percent Effect” value was 86.81%.
With `COC(=O)c1ccc(N2CCN(Cc3csc(C)n3)CC2)nn1` the “Percent Effect” value was -1.977%.
In the case of `Cc1[nH]c2c(F)cccc2c1CC(=O)NCCCc1csc(N)n1`, the “Percent Effect” value was -2.894%.
`CCc1nc(CN2CCCN(C(=O)c3cnc[nH]3)CC2)cs1` was tested, and the “Percent Effect” value was -9.99%.
`CC(NC(=O)NCCOc1ccc(F)c(F)c1)c1nncn1C` (stereo not drawn) was tested, and the “Percent Effect” value was 2.072%.
`CC(C)n1c2ccccc2c2c1cc(C(=O)N(C)C)n2C(=O)N(C)C` was tested, and the “Percent Effect” value was 90.72%.
For `CCC(C)(O)CNC(=O)Nc1ccc(C)cc1Br` (stereo not drawn), the “Percent Effect” value was -22.84%.
`Cc1nc(O)cc([C@@H]2CN(C(=O)C3CC3)C[C@H]2c2ccccc2F)n1` was tested, and the “Percent Effect” value was 114.1%.
In the case of `Cc1ccc(CNC(=O)c2c[nH]nc2NC(=O)C2COCCO2)cc1` (stereo not drawn), the “Percent Effect” value was -26.91%.
In the case of `Cc1nn(C)c2nc(-c3ccccn3)nc(NC[C@@H]3CCCO3)c12`, the “Percent Effect” value was -8.15%.
`CC1COc2ccccc2N1C(=O)c1cscn1` (stereo not drawn) was tested, and the “Percent Effect” value was -0.3654%.
`CCOc1cc(CNC(C)c2sccc2C)ccn1` (stereo not drawn) was tested, and the “Percent Effect” value was 3.225%.
`COc1ccc(OC)c2c(C)cc(N(C)CCCO)nc12` was tested, and the “Percent Effect” value was 19.89%.
In the case of `COCCN(Cc1ccccn1)C(=O)C1CCCCCN1C` (stereo not drawn), the “Percent Effect” value was -8.345%.
For `CC(C(=O)NCc1ccnc(N(C)C)c1)n1cncn1` (stereo not drawn), the “Percent Effect” value was -16.73%.
For `CN1C(=O)CCC12CCCN(C(=O)c1ccoc1)C2` (stereo not drawn), the “Percent Effect” value was 1.769%.
With `O=C(C1CCOC1)N1CCC2(CC1)Cc1ccccc1CNC2=O` (stereo not drawn) the “Percent Effect” value was -36.36%.
`CCCN1CCCC2(CCN(Cc3noc(C4CCCC4)n3)C2)C1=O` (stereo not drawn) was tested, and the “Percent Effect” value was -0.09411%.
In the case of `NC(=O)N1CCC2(CCN(Cc3cccc(F)c3)CC2)CC1.O=C(O)C(F)(F)F`, the “Percent Effect” value was 7.684%.
With `Cc1cc(C2CCCN2C(=O)CN2CC3(CCNCC3)OC2=O)on1` (stereo not drawn) the “Percent Effect” value was 8.935%.
With `CCOCCCNC(=O)CCCC(=O)n1nc(C)c2ccccc21` the “Percent Effect” value was 114.3%.
For `O=C(O)C(F)(F)F.O=C(O)C(F)(F)F.O=C(c1ccncc1)N1CCOC2(COCCN(c3cccnc3)C2)C1` (stereo not drawn), the “Percent Effect” value was -8.352%.
With `COc1cccc(N2CCN(C(=O)C(O)c3cccc(Cl)c3)CC2=O)c1` (stereo not drawn) the “Percent Effect” value was -25.1%.
With `COC(=O)c1cccn1C1CCN(Cc2cnc3ccccn23)CC1` the “Percent Effect” value was 132%.
In the case of `CN(C)C(CNC(=O)c1cccc(-n2cnnn2)c1)c1ccccc1Cl` (stereo not drawn), the “Percent Effect” value was -8.623%.
`Cc1nnc([C@@H]2CC[C@@H]3[C@@H](CCN3CC3CCOCC3)O2)o1` was tested, and the “Percent Effect” value was 8.23%.
`Cc1cccc(C2CCCN(C(=O)CN3C(=O)CCNC3=O)C2)c1` (stereo not drawn) was tested, and the “Percent Effect” value was 2.396%.
For `COCCNC(=O)Cn1c(-c2ccc(Cl)cc2)nc(C)c(CCO)c1=O`, the “Percent Effect” value was 140%.
With `COCc1ccccc1C(=O)N1CCC(CNC(=O)OC(C)(C)C)C1` (stereo not drawn) the “Percent Effect” value was -8.221%.
With `CC(C)CN1CCn2c(COCc3cccnc3)nnc2C1.O=C(O)C(F)(F)F.O=C(O)C(F)(F)F` the “Percent Effect” value was -7.115%.
In the case of `COc1ccc(S(=O)(=O)NC2(CC(N)=O)CCC2)cc1`, the “Percent Effect” value was 1.65%.
For `CCOc1ccc(C(F)(F)F)cc1NCc1nc(C)c(C)o1`, the “Percent Effect” value was -3.649%.
With `CCOCC1CN(C(=O)c2ccco2)Cc2cnn(C)c21` (stereo not drawn) the “Percent Effect” value was 93.66%.
`O=C(NCCN1CCOCC1)N(Cc1ccoc1)C1CCCCC1` was tested, and the “Percent Effect” value was 0.09271%.
In the case of `Cc1nccn1C1CCCN(C(=O)c2ccc3c(c2)nnn3C)C1` (stereo not drawn), the “Percent Effect” value was -0.6055%.
In the case of `O=C(NCc1cnc2n1CCN(Cc1cccs1)C2)c1ccno1.O=C(O)C(F)(F)F`, the “Percent Effect” value was -34.76%.
In the case of `C[C@@H]1CN(C(=O)CCCn2nnc(-c3ccc(F)cc3)n2)C[C@]1(C)O`, the “Percent Effect” value was 1.392%.
For `COCCN1CCc2onc(C(c3ccccc3)c3ccccc3)c2C1`, the “Percent Effect” value was 19.48%.
In the case of `COC(=O)C(c1cc(F)ccc1F)N(C)C(=O)c1cnc(C)cn1` (stereo not drawn), the “Percent Effect” value was 103%.
In the case of `COCC(=O)N1CC[C@@H]2O[C@@H](COCC3CCOCC3)CC[C@@H]21`, the “Percent Effect” value was -13.21%.
`CCN1CCN(CCNc2nc3ccc(C)cc3c(=O)n2C)CC1` was tested, and the “Percent Effect” value was 1.756%.
For `Cc1cc(C(F)(F)F)nn1CCCNC(=O)C1CCCO1` (stereo not drawn), the “Percent Effect” value was 89.22%.
With `O=C(CSCC1CC1)N1CCCN(c2ccc(F)cc2)CC1` the “Percent Effect” value was 101.8%.
With `COc1ccccc1C(C)CC(=O)N1CCCS1(=O)=O` (stereo not drawn) the “Percent Effect” value was -3.86%.
`CN(C)C(=O)C1SCCc2ccccc21` (stereo not drawn) was tested, and the “Percent Effect” value was -15.52%.
For `COCC(=O)NCC1CCN(Cc2ccsc2)CC1`, the “Percent Effect” value was 155%.
`CS(=O)(=O)c1cccc(S(=O)(=O)NC(=O)CCC2CCCCC2)c1` was tested, and the “Percent Effect” value was -13.77%.
For `O=C(N1CCOCC1)N1CCc2ncnc(NC3CC3)c2CC1`, the “Percent Effect” value was 0.5236%.
For `c1csc(N2CCCN(c3ncnc4sccc34)CC2)n1`, the “Percent Effect” value was 165.2%.
